Data published in the supplement of paper PMC12350171.
Where a name gives a salt, the structure may show the parent alone.

Each compound was assayed on Haemophilus parainfluenzae (assay: growth AUC normalised to DMSO control (fraction of control); higher = less growth inhibition, active = hit call of the paper). Details: 20 µM;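 active = AUC significantly below DMSO controls by Student t-fit with adjusted P under 0.01; inactive = not significantly reduced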.
How it was run: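 After two anaerobic passages, pathogens were added at a starting OD578 of 0.01 to pre-reduced mGAM plates holding compound at 20 μM with 1% DMSO; hemin and NAD were supplemented for Haemophilus parainfluenzae. Sealed with breathable membranes, plates were read at OD578 hourly for 24 h, in three biological replicates. The trapezoidal rule, applied up to the exponential-to-stationary transition, gave the growth-curve AUC, which was normalised to DMSO controls on the same plate.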

Compound | growth AUC normalised to DMSO control
C[C@]12CCC(=O)C=C1CC[C@@H]1[C@@H]2C(=O)C[C@@]2(C)[C@H]1CC[C@]2(O)C(=O)CO [Cortisone] | 0.971 (inactive)
Cc1cc(=O)n(-c2ccccc2)n1C [Antipyrine] | 0.988 (inactive)
O=C(O)CCc1nc(-c2ccccc2)c(-c2ccccc2)o1 [Oxaprozin] | 1.08 (inactive)
O=C(O)CCNC(=O)c1ccc(/N=N/c2ccc(O)c(C(=O)O)c2)cc1 [Balsalazide disodium salt] | 1.07 (inactive)
Cc1cnc(C(=O)NCCc2ccc(S(=O)(=O)NC(=O)NC3CCCCC3)cc2)cn1 [Glipizide] | 0.995 (inactive)
CCC[C@@H]1C[C@@H](C(=O)N[C@@H]([C@H]2O[C@H](SC)[C@H](O)[C@@H](O)[C@H]2O)[C@@H](C)O)N(C)C1 [Lincomycin hydrochloride] | 0.828 (active)
CCCc1nc2c(C)cc(-c3nc4ccccc4n3C)cc2n1Cc1ccc(-c2ccccc2C(=O)O)cc1 [Telmisartan] | 1.03 (inactive)
O=C(O)CCCC[C@@H]1SC[C@@H]2NC(=O)N[C@@H]21 [Biotin] | 1.01 (inactive)
CN(C)CC/C=C1/c2ccccc2Sc2ccc(Cl)cc21 [Chlorprothixene hydrochloride] | 0.887 (inactive)
CCCNC(C)(C)COC(=O)c1ccccc1 [Meprylcaine hydrochloride] | 1.03 (inactive)
COc1ccc(Cl)cc1C(=O)NCCc1ccc(S(=O)(=O)NC(=O)NC2CCCCC2)cc1 [Glibenclamide] | 0.952 (inactive)
COCC(=O)Nc1c(I)c(C(=O)NCC(O)CO)c(I)c(C(=O)N(C)CC(O)CO)c1I (configuration not stated) [Iopromide] | 1.03 (inactive)
NS(=O)(=O)Cc1noc2ccccc12 [Zonisamide] | 0.981 (inactive)
CN1CCOC(c2ccccc2)c2ccccc2C1 (configuration not stated) [Nefopam hydrochloride] | 1 (inactive)
CCCCN(CCCC)CCCOC(=O)c1ccc(N)cc1 [Butacaine] | 0.998 (inactive)
OCCN1CCN(CCCN2c3ccccc3C=Cc3ccccc32)CC1 [Opipramol dihydrochloride] | 0.911 (inactive)

Compound | growth AUC normalised to DMSO control
CC(Oc1c(Cl)cccc1Cl)C1=NCCN1 (configuration not stated) [Lofexidine] | 0.993 (inactive)
Cc1c(-c2ccccc2)oc2c(C(=O)OCCN3CCCCC3)cccc2c1=O [Flavoxate hydrochloride] | 1.2 (inactive)
CC(C)(C)NC[C@@H](O)COc1cccc2c1CCCC2=O [(+) Levobunolol hydrochloride] | 0.973 (inactive)
CC1CS(=O)(=O)CCN1/N=C/c1ccc([N+](=O)[O-])o1 (configuration not stated) [Nifurtimox] | 0.596 (active)
CN1CCN(CC(=O)N2c3ccccc3C(=O)Nc3cccnc32)CC1 [Pirenzepine dihydrochloride] | 1.01 (inactive)
CCc1cccc2c3c([nH]c12)C(CC)(CC(=O)O)OCC3 (configuration not stated) [Etodolac] | 1.02 (inactive)
Cc1onc(-c2c(F)cccc2Cl)c1C(=O)N[C@@H]1C(=O)N2[C@@H]1SC(C)(C)[C@@H]2C(=O)O [Flucloxacillin sodium] | 0.944 (inactive)
O=C1CCc2cc(OCCCCc3nnnn3C3CCCCC3)ccc2N1 [Cilostazol] | 1.26 (inactive)
C[N+](C)(C)CCOC(N)=O [Carbachol chloride] | 1.09 (inactive)
Nc1ccc(S(=O)(=O)Nc2ncccn2)cc1 [Sulfadiazine] | 1.01 (inactive)
Cc1cnc(C(=O)O)c[n+]1[O-] [Acipimox] | 0.94 (inactive)
CN(C)CCOC(c1ccccc1)c1ccccc1.Cn1c(=O)c2[nH]c(Cl)nc2n(C)c1=O [Dimenhydrinate] | 0.901 (inactive)
CC[N+](C)(C)c1cccc(O)c1 [Edrophonium chloride] | 0.936 (inactive)
CN(C)[C@@H]1C(=O)C(C(=O)NCNCCCC[C@H](N)C(=O)O)=C(O)[C@@]2(O)C(=O)C3=C(O)c4c(O)cccc4[C@@](C)(O)[C@H]3C[C@@H]12 [Lymecycline] | 0.935 (inactive)
CC(=O)OC[C@H]1O[C@@H]([S-])[C@H](OC(C)=O)[C@@H](OC(C)=O)[C@@H]1OC(C)=O.CCP(CC)CC.[Au+] [Auranofin] | 0.189 (active)
Cc1ccc(C(=O)c2ccc(CC(=O)O)n2C)cc1 [Tolmetin sodium salt dihydrate] | 1.07 (inactive)
